Values joined by “and” are separate entries in the source; they are usually repeats but may differ in a detail not shown here. Identical values can stand only once. The panel holds about 83,000 compounds, 20% with a hit somewhere; the sample as a whole holds those more often.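 Testing used 96-well plates and a 48-hour single-concentration exposure. Example: -40 means 40% of the starting cells died.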 Active and inactive are the calls of the source. How the source made its calls: active means growth percent below 10; inactive means the rest.
Experiments:
Assay in all cases: NCI-60 one-dose screen, 48 h (100 = growth as untreated, 0 = no growth, -100 = all killed)
Settings in all cases: 10 µM unless noted
NCI-H23 lung = system: NCI-H23 lung
NCI-H226 lung = system: NCI-H226 lung
NCI-H322M lung = system: NCI-H322M lung
HOP-62 NSCLC = system: HOP-62 NSCLC
NCI-H460 lung = system: NCI-H460 lung
HOP-92 NSCLC = system: HOP-92 NSCLC
NCI-H522 lung = system: NCI-H522 lung
A549/ATCC NSCLC = system: A549/ATCC NSCLC
786-0 renal = system: 786-0 renal
COLO 205 colon = system: COLO 205 colon

Measured: growth

CS(=O)(=O)Nc1cc(-c2ccc3ncnc(Nc4ccc(OCc5cccnc5)c(Cl)c4)c3c2)cnc1Cl
active: NCI-H23 lung -26.9% | NCI-H322M lung -2.48% | HOP-92 NSCLC -27.9% | NCI-H522 lung -4.01% | 786-0 renal 2.08% | COLO 205 colon -73.5%
inactive: NCI-H226 lung 23.8% | HOP-62 NSCLC 24.3% | NCI-H460 lung 35.2% | A549/ATCC NSCLC 45.6%

COc1cc(/C=N/NC(=O)c2ccc(OCc3nc4ccc(C)cc4[nH]3)cc2)cc(OC)c1OC
inactive: NCI-H23 lung 22.3% | NCI-H226 lung 43% | NCI-H322M lung 66.2% | HOP-62 NSCLC 62.5% | NCI-H460 lung 33.6% | HOP-92 NSCLC 96.5% | NCI-H522 lung 28.1% | A549/ATCC NSCLC 28.4% | 786-0 renal 41.2%
active: COLO 205 colon 8.02%

CCCCCCCCc1ccc(C(=O)Nc2ccc(C)cc2C(=O)O)cc1
inactive: NCI-H23 lung 85.2% | NCI-H226 lung 84.3% | NCI-H322M lung 91.1% | HOP-62 NSCLC 96.3% | NCI-H460 lung 88.4% | HOP-92 NSCLC 10.4% | NCI-H522 lung 73.2% | A549/ATCC NSCLC 66.8% | 786-0 renal 89.6% | COLO 205 colon 119%

COc1ccc2[nH]cc(-c3cc4nc(-c5cn(C)c6ncccc56)cc(N)n4n3)c2c1
inactive: NCI-H23 lung 13.9% | NCI-H226 lung 92.6% | NCI-H322M lung 37.1% | HOP-62 NSCLC 19.8%
active: NCI-H460 lung -58.3% | HOP-92 NSCLC -45.7% | NCI-H522 lung -58.7% | A549/ATCC NSCLC -25.9% | 786-0 renal -90.3% | COLO 205 colon -49.9%

Fc1ccc(F)c(CNc2nc(SCCN3CCOCC3)nc3c2cnn3CC(Cl)c2ccc(Br)cc2)c1 (stereo not given)
inactive: NCI-H23 lung 40.3% | NCI-H226 lung 16.2% | NCI-H322M lung 75.2% | HOP-62 NSCLC 47.8% | HOP-92 NSCLC 20.1% | NCI-H522 lung 37.6% | A549/ATCC NSCLC 20.9% | 786-0 renal 17.7%
active: NCI-H460 lung 6.7% | COLO 205 colon -57%

Cc1nn(-c2ccccc2)c2nc(C)n(CC(=O)N/N=C/c3cccc([N+](=O)[O-])c3)c(=O)c12
inactive: NCI-H23 lung 102% | NCI-H226 lung 100% | NCI-H322M lung 98.1% | HOP-62 NSCLC 96.1% | NCI-H460 lung 106% | HOP-92 NSCLC 91.9% | NCI-H522 lung 92.7% | A549/ATCC NSCLC 91.9% | 786-0 renal 84% | COLO 205 colon 120%

Cc1cc(C(NC(=O)CCCCCNc2cccc3c2C(=O)N(C2CCC(=O)CC2=O)C3=O)c2cccc(N(C)C)c2)c(O)c2ncccc12 (stereo not given)
active: NCI-H226 lung -1.45% | HOP-62 NSCLC -22.6% | NCI-H460 lung 5.72% | HOP-92 NSCLC -10.4% | 786-0 renal 2.23% | COLO 205 colon 7.54%
inactive: NCI-H23 lung 24% | NCI-H322M lung 13.7% | NCI-H522 lung 13% | A549/ATCC NSCLC 11.7%

Cc1ccc(S(=O)(=O)N(CCn2ccnc2[N+](=O)[O-])CCn2ccnc2[N+](=O)[O-])cc1
inactive: NCI-H23 lung 104% | NCI-H226 lung 100% | NCI-H322M lung 107% | HOP-62 NSCLC 108% | NCI-H460 lung 109% | HOP-92 NSCLC 106% | NCI-H522 lung 91.5% | A549/ATCC NSCLC 102% | 786-0 renal 101% | COLO 205 colon 111%

COc1ccc(NC(=O)N/N=C/c2c[nH]c3ccccc23)cc1
active: NCI-H522 lung -34.7% | COLO 205 colon 4.05%
inactive: NCI-H23 lung 40% | NCI-H226 lung 34.7% | NCI-H322M lung 43.2% | HOP-62 NSCLC 44.1% | NCI-H460 lung 14.9% | HOP-92 NSCLC 69.5% | A549/ATCC NSCLC 45.6% | 786-0 renal 44.8%

O=C(Nc1nc2ccc([N+](=O)[O-])cc2s1)Nc1ccccc1F
active: NCI-H23 lung 6.62% | NCI-H322M lung 8.1% | HOP-62 NSCLC 6.89% | NCI-H460 lung 2.96% | HOP-92 NSCLC -3.78% | NCI-H522 lung -16.6% | 786-0 renal 7.95%
inactive: NCI-H226 lung 10.9% | A549/ATCC NSCLC 12.2% | COLO 205 colon 21.9%

CC(C)(C)c1ccc(OCc2nc3ccccc3n2-c2cccc(N)c2)cc1
inactive: NCI-H23 lung 50.1% and 100% | NCI-H226 lung 61.1% and 103% | NCI-H322M lung 94.8% and 104% | HOP-62 NSCLC 88.6% and 102% | NCI-H460 lung 78.2% and 109% | HOP-92 NSCLC 41.6% and 106% | NCI-H522 lung 74.5% and 103% | A549/ATCC NSCLC 66.6% and 107% | 786-0 renal 80.9% and 102% | COLO 205 colon 77.6% and 114%

CCN(C(=O)CN1C(=O)/C(=C/c2ccco2)SC1=S)C1CCS(=O)(=O)C1 (stereo not given)
inactive: NCI-H23 lung 99.9% | NCI-H226 lung 99.1% | NCI-H322M lung 99.8% | HOP-62 NSCLC 123% | NCI-H460 lung 101% | HOP-92 NSCLC 103% | NCI-H522 lung 47.5% | A549/ATCC NSCLC 102% | 786-0 renal 101% | COLO 205 colon 120%

CC1=C(C(=O)Nc2ccccc2)C(c2ccc3ccccc3c2)n2c(nc3ccccc32)N1 (stereo not given)
active: NCI-H460 lung -45.5% | A549/ATCC NSCLC 8.83%
inactive: NCI-H23 lung 73.3% | NCI-H226 lung 84% | NCI-H322M lung 66.3% | HOP-62 NSCLC 113% | HOP-92 NSCLC 64.2% | NCI-H522 lung 63% | 786-0 renal 10.6% | COLO 205 colon 112%

COc1cc(NC(=O)C(C)C)ccc1C(=O)NC(=S)Nc1ccc(S(N)(=O)=O)cc1
inactive: NCI-H23 lung 102% | NCI-H226 lung 115% | NCI-H322M lung 99.7% | HOP-62 NSCLC 91.6% | NCI-H460 lung 107% | HOP-92 NSCLC 78% | NCI-H522 lung 76.3% | A549/ATCC NSCLC 106% | 786-0 renal 79.6% | COLO 205 colon 118%

COc1cccc(-c2ccc(/C=N/NC(=O)c3[nH]c4ccc(Br)cc4c3-c3ccccc3)s2)c1
active: NCI-H23 lung -41.9% | NCI-H226 lung -1.63% | NCI-H460 lung -15.4% | NCI-H522 lung -65.4% | 786-0 renal -12.2% | COLO 205 colon -28.7%
inactive: NCI-H322M lung 49.1% | HOP-62 NSCLC 14.6% | HOP-92 NSCLC 43.1% | A549/ATCC NSCLC 10.7%

Cc1ccccc1NC(=O)c1cccc(NC(=O)CCl)c1
inactive: NCI-H23 lung 52.8% | NCI-H226 lung 42.4% | NCI-H322M lung 101% | HOP-62 NSCLC 32.3% | NCI-H460 lung 41.6% | HOP-92 NSCLC 70% | A549/ATCC NSCLC 59.1% | 786-0 renal 16.6% | COLO 205 colon 76.5%
active: NCI-H522 lung -71.7%

COc1c(B(O)O)cc(F)cc1-c1nc2c(F)cc3[nH]ncc3c2c2c1CCCC2
active: NCI-H23 lung 5.45% | NCI-H226 lung 4.1% | NCI-H460 lung 2.44% | NCI-H522 lung 5.36% | A549/ATCC NSCLC 2.51% | COLO 205 colon -16%
inactive: NCI-H322M lung 12.6% | HOP-62 NSCLC 16.8% | HOP-92 NSCLC 17.2% | 786-0 renal 29.2%

O=C(CSc1nnc(-c2ccc(-c3nc4ccccc4[nH]3)cc2)o1)Nc1ccc(Br)cc1
active: NCI-H23 lung 1.35% | HOP-62 NSCLC 3.07% | NCI-H460 lung -55.2% | HOP-92 NSCLC 9.82% | A549/ATCC NSCLC 0.989% | 786-0 renal -40.9%
inactive: NCI-H226 lung 74.4% | NCI-H322M lung 36.8% | NCI-H522 lung 12.8% | COLO 205 colon 51.7%

COc1ccc(N=Nc2c(N)nn3c(-c4cc5cc(Br)ccc5oc4=O)ccnc23)cc1
active: NCI-H23 lung -4.72% | NCI-H226 lung -42.1% | HOP-62 NSCLC 2.1% | NCI-H460 lung 3.1% | HOP-92 NSCLC -3.29% | NCI-H522 lung 0.558% | 786-0 renal 5.11%
inactive: NCI-H322M lung 30.1% | A549/ATCC NSCLC 39.3% | COLO 205 colon 35.8%

COc1ccc(N=Nc2c(N)nn3c(-c4ccc5c(c4)C=S=C5)ccnc23)cc1
inactive: NCI-H23 lung 27% | NCI-H226 lung 22.8% | NCI-H322M lung 49.1% | HOP-62 NSCLC 42.5% | NCI-H460 lung 35.3% | A549/ATCC NSCLC 43% | 786-0 renal 55.7% | COLO 205 colon 54.8%
active: HOP-92 NSCLC 4.83% | NCI-H522 lung -12.6%

O=c1[nH]c2ccccc2cc1CSc1ccccc1Nc1nccc(-c2ccc3c(c2)OCO3)n1
inactive: NCI-H23 lung 85.5% | NCI-H226 lung 49.7% | NCI-H322M lung 87.7% | HOP-62 NSCLC 40.6% | NCI-H460 lung 76.7% | HOP-92 NSCLC 71.7% | NCI-H522 lung 34.8% | A549/ATCC NSCLC 82.4% | 786-0 renal 64.7% | COLO 205 colon 84.9%

Nc1cc2ccccc2c(=O)n1NC(=O)c1ccccc1
inactive: NCI-H23 lung 87.4% | NCI-H226 lung 80.8% | NCI-H322M lung 104% | HOP-62 NSCLC 103% | NCI-H460 lung 105% | HOP-92 NSCLC 111% | NCI-H522 lung 89.3% | A549/ATCC NSCLC 103% | 786-0 renal 105% | COLO 205 colon 111%

O=C1CCC(N2C(=O)c3cccc(NCCOCCOCCOCCC(=O)NCCCC(=O)NC(c4ccc5c(c4)OCO5)c4cc(Cl)c5cccnc5c4O)c3C2=O)C(=O)C1 (stereo not given)
inactive: NCI-H23 lung 45.1% | NCI-H226 lung 45% | NCI-H322M lung 39.5% | HOP-62 NSCLC 34.3% | NCI-H460 lung 26.6% | HOP-92 NSCLC 13.7% | A549/ATCC NSCLC 88.3% | 786-0 renal 70.8% | COLO 205 colon 24.5%
active: NCI-H522 lung 6.82%

CC(C)(C)c1cc(-c2cc(-c3ccccc3)[nH]c(=O)c2C#N)cc(C(C)(C)C)c1
active: NCI-H226 lung 3.42% | HOP-62 NSCLC -40.2% | HOP-92 NSCLC -16% | A549/ATCC NSCLC 5.52%
inactive: NCI-H23 lung 40.4% | NCI-H322M lung 23.6% | NCI-H460 lung 14.9% | NCI-H522 lung 41.8% | 786-0 renal 23% | COLO 205 colon 91.5%

O=C(NNC(=O)c1ccc(OCc2nc3ccc(Cl)cc3[nH]2)cc1)Nc1ccc(Cl)c(C(F)(F)F)c1
active: HOP-92 NSCLC -1.57%
inactive: NCI-H23 lung 35.9% | NCI-H226 lung 64.1% | NCI-H322M lung 43.6% | HOP-62 NSCLC 68.4% | NCI-H460 lung 38.1% | NCI-H522 lung 49% | A549/ATCC NSCLC 57.1% | 786-0 renal 70.1% | COLO 205 colon 85.6%

FC(F)(F)c1cc2c(Cl)ncnc2n1CCC1CCOCC1
inactive: NCI-H226 lung 39% | HOP-92 NSCLC 71.5% | A549/ATCC NSCLC 97.6% | 786-0 renal 87.7% | COLO 205 colon 71.5%
active: NCI-H23 lung -14.4% | NCI-H322M lung -72.6% | HOP-62 NSCLC 6.11% | NCI-H460 lung -68.8% | NCI-H522 lung -80%

— PubChem BioAssay (NCI)
